About 83,000 compounds went through this panel and 20% of them were active in at least one assay; those are over-represented in the sample as a whole.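 Step 1: grow cells in 96-well plates. Step 2: add test compound at a single concentration. Step 3: incubate 48 h. Step 4: record percent growth.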 Unmarked numbers belong to inactive results. Calls of active or inactive are those of the source. How the source made its calls: active means growth percent below 10; inactive means the rest.
Tested on: HL-60(TB) leukemia
Assay: NCI-60 one-dose screen, 48 h (100 = growth as untreated, 0 = no growth, -100 = all killed)
Conditions: 10 µM unless noted

Structure (SMILES)	growth
CC[C@]12C=CCN3CC[C@@]4(c5ccc(OC)cc5N(C)[C@H]4[C@@](O)(C(=O)OC)[C@@H]1OC(=O)CCC[P+](c1ccc(OC)cc1)(c1ccc(OC)cc1)c1ccc(OC)cc1)[C@@H]32	-39.7% (active)
Cc1ccc(/C=C/C(=O)c2ccc(NC(=O)CSc3nnc(-c4c[nH]c5ccccc45)n3-c3ccccc3)cc2)cc1	75.5%
O=C(Nc1ccc(OCc2ccc(F)cc2)cc1)Nc1ccc(Cl)c(C(F)(F)F)c1	-3.24% (active)
C=C1CC[C@@H]2[C@]3(C)COC(c4ccccc4)O[C@@H]3CC[C@@]2(C)[C@@H]1C/C=C1/C(=O)OCC1OC(C)=O (stereo partly drawn)	-52.4% (active)
COc1cc2c3c(n(CCCNCCO)c(=O)c2cc1OC)-c1nc2c(cc1C3=O)OCO2	38.3%
COc1cc(C2CC(c3ccc(S(=O)(=O)NCCNc4nc(Nc5ccc(F)cc5)nc(N(C)C)n4)cc3)=Nc3c(N)nc(N)nc3N2)cc(OC)c1OC (stereo not drawn)	80.3%
CCCSc1nc(Nc2ccc(S(N)(=O)=O)cc2)c(C#N)c(-c2ccc(Cl)cc2)n1	46.3%
COc1cc(/C=C/C(=O)c2ccc(S(=O)(=O)NCCNc3nc(Nc4ccc(F)cc4)nc(N(C)C)n3)cc2)cc(OC)c1OC	-4.97% (active)
O=c1c2ccccc2nc(COc2ccccc2)n1/N=C/c1ccc(N2CCOCC2)cc1	100%
COc1cccc(O)c1/C=C1\SCc2cc3c(OC)cccc3[o+]c21	100%
CC(=O)c1ccc(Nc2nc(SCCC(C)C)nc(-c3ccc(F)cc3)c2C#N)cc1	91.8%
CC(C)(C)c1ccc(NCc2cn(-c3ccc(C(=O)O)cc3)nc2-c2ccc(C#N)cc2)cc1	3.14% (active)
O=C(N/N=C/c1ccc(B(O)O)s1)c1[nH]c2ccc(Br)cc2c1-c1ccccc1	-18.2% (active)
O=C(N/N=C/c1ccc(-c2cccc([N+](=O)[O-])c2)s1)c1[nH]c2ccc(Br)cc2c1-c1ccccc1	81.4%
Cc1ccccc1Nc1nnc(-c2c[nH]c3ccccc23)o1	-23.7% (active)
COc1ccc(NC2=C(I)C(=O)C(C)=C(C)C2=O)cc1	-35.7% (active)
CC(=O)Nc1ccc(-c2nc3cc(-c4ccc(O)cc4)ccc3n2C)cc1	26%
CC1=C(C(=O)OC(C)C)C(c2ccc(O)cc2)NC(=S)N1 (stereo not drawn)	88.1%
O=C1NC(=NC2CCCCCC2)N/C1=C\c1ccc2ncoc2c1	30.1%
CN(CCSSCCN1CCOCC1)C(=O)Oc1cc2c(c3ccccc13)[C@H](CCl)CN2C(=O)c1cc2cc(OCCCN3CCC3)ccc2[nH]1	-45.8% (active)
NS(=O)(=O)c1ccc(Nc2nc(SCC(=O)c3ccc(F)cc3)nc3ccccc23)cc1	63.7%
COc1cc(OC)c2c3nc4cc(C)c(C)cc4nc3n(CCN(C)C)c2c1	52.9%
CCOC(=O)c1c(CSc2ccccc2)n(C)c2cc(CN(C)C)c(O)c(CN(C)C)c12	52.2%
COc1cc(C2CC(c3cc(OC)c(OC)c(OC)c3)=Nc3c(N)nc(N)nc3N2)ccc1Oc1nc(NCCO)nc(N2CCOCC2)n1 (stereo not drawn)	91.9%
O=C(O)CCCCCCCCCCN1C(=O)/C(=C/c2cnc(-c3ccccc3)s2)SC1=S	63.6%

Structure (SMILES)	growth
Cc1ccn2c(C(=O)c3ccc(Br)cc3)cc(-c3cc(-c4ccc(N(C)C)cc4)c(C#N)c(N)n3)c2c1	89.5%
N#Cc1c(-c2ccccc2Cl)cc(-c2c[nH]c3ccccc23)[nH]c1=O	68.4%
COc1ccccc1NC(=O)c1ccc(NC(=O)CCl)s1	-53.8% (active)
C=C1CCC2C3(C)COC(c4ccco4)OC3CCC2(C)C1CC(Sc1ccccc1)C1=CCOC1=O (stereo not drawn)	-21.6% (active)
O=C(CSc1ccc(-c2ccc(Cl)cc2)nn1)Nc1ccc(Cl)c(C(F)(F)F)c1	32.7%
Cc1cc(C)cc(C(=O)Nc2cccc(-c3cn(-c4ccc(S(N)(=O)=O)cc4)nn3)c2)c1	75.8%
COc1ccc(-c2cc(-c3cc(C(=O)c4ccc(Br)cc4)n4ccc(C)cc34)nc(N)c2C#N)cc1	96.6%
CCOC(=O)C1=C(N)N(c2ccccc2)C2=C(C(=O)CC(C)(C)C2)C1c1ccc(Cl)cc1 (stereo not drawn)	6.03% (active)
CN1CCO/C1=C(/NC(=O)c1ccc(Cl)cc1)[P+](c1ccccc1)(c1ccccc1)c1ccccc1	54.7%
COc1ccc(C2NC(=S)NC(C)=C2C(=O)OC(C)C)cc1OC (stereo not drawn)	100%
CCCCNc1ccc2c3c(cccc13)C(=O)N(c1cccc(-c3nn(-c4ccccc4)cc3-c3nc4ccccc4s3)c1)C2=O	106%
COc1ccc(C(=O)/C=C/c2cc(C(F)(F)F)cc(C(F)(F)F)c2)cc1S(N)(=O)=O	2.43% (active)
Cc1ccc([N+](=O)[O-])c(C(=O)Nc2ccc(-c3ccc4c(c3)NC(=O)/C4=C\c3ccc[nH]3)cc2)c1	49.5%
CCOC(=O)c1ccc(Nc2nc(NN)nc(-c3ccc(OC)cc3)c2C#N)cc1	103%
Cn1cc(Nc2ncnc(-c3ccc(N4CCCC4)c(C#N)c3)n2)cn1	49.1%
CC(=O)NS(=O)(=O)c1ccc(NC(=O)CSC2=NC(c3ccccc3)C(C(C)=O)=C(C)N2)cc1 (stereo not drawn)	97.4%
COc1ccc(/C=C/c2nc3ccccc3n3c(-c4cccc([N+](=O)[O-])c4)nnc23)cc1	-49.3% (active)
C/C(=N\N=C\c1ccc(N(C)C)cc1)c1ccc2c(c1)Nc1ccccc1S2	59.2%
COc1c2c(cc3c1C(CCc1ccccc1)N(C)CC3)OCO2 (stereo not drawn)	-28.3% (active)
C=CCSc1nnc(-c2ccc(-c3nc4ccc(Cl)cc4[nH]3)cc2)o1	29.8%
CN(C)c1ccnc(CNCCSC2(c3ccccc3)c3ccccc3C=Cc3ccccc32)c1	-42.8% (active)
CC1=C(C(=O)OC(C)C)C(c2cccc(O)c2)NC(=S)N1 (stereo not drawn)	99.2%
CC1[C@H]2[C@H](C[C@H]3[C@@H]4CC=C5c6sc(Nc7cccc(Cl)n7)nc6CC[C@]5(C)[C@H]4CC[C@@]32C)O[C@]12CC[C@@H](C)CO2 (stereo partly drawn)	45.4%
COc1ccc(NC(=O)Nc2nc3ccc([N+](=O)[O-])cc3s2)cc1	2.05% (active)
CCCSc1nnc(-c2c(C)nc3sccn23)o1	98.3%

Structure (SMILES)	growth
C=C1CC[C@@H]2[C@]3(C)COC(c4cn(-c5ccccc5)nc4-c4ccccc4)O[C@@H]3CC[C@@]2(C)[C@@H]1C/C=C1/C(=O)OC[C@H]1O (stereo partly drawn)	-33.7% (active)
Clc1ccc(-c2ccc(OCCCN3CCN(c4ccncc4)CC3)cc2)cc1	-13.9% (active)
O=c1[nH]c2ccccc2cc1CSc1cccc(Nc2nccc(-c3ccc4ccccc4c3)n2)c1	93.5%
CCCCSc1nc(NCCc2c[nH]c3ccccc23)c(C#N)c(-c2ccc(OC)cc2)n1	42.5%
COC(=O)CSC1=C(C)C(=O)C(OC)=C(OC)C1=O	45.9%
CN1CCN(c2ccc(C(=O)/C=C/c3ccc(C#N)cc3)cc2)CC1	65.1%
COc1ccc(N=Nc2c(N)nn3c(-c4ccc5c(c4)C=S=C5)ccnc23)cc1	37.7%
C=C1CC[C@@H]2[C@]3(C)COC(c4cn(-c5ccccc5)nc4-c4cccc([N+](=O)[O-])c4)O[C@@H]3CC[C@@]2(C)[C@@H]1C/C=C1/C(=O)OC[C@H]1O (stereo partly drawn)	12.6%
COc1ccc(-c2c(Nn3cnnn3)no[n+]2[O-])cc1	38.8%
Cc1noc2c(Cc3ccccc3)nn(CC(=O)N/N=C/c3ccc(Cl)cc3)c(=O)c12	103%
CC1=C(C(=O)OCc2ccccc2)C(c2ccc(N(C)C)cc2)n2c(nc3ccccc32)N1 (stereo not drawn)	73.7%
COc1cccc2nc(Nc3cccc(NC(=O)c4ccc(CN5CCCN(C)CC5)c(C(F)(F)F)c4)c3)ccc12	-54.3% (active)
COc1cc(/C=C/C(=O)c2ccc(NC(=O)CN3C(=O)NC(C)(c4ccccc4)C3=O)cc2)cc(OC)c1OC (stereo not drawn)	-11.5% (active)
COc1cc(CNC(=O)C[C@H](C)CCC=C(C)C)ccc1OCc1cn(-c2ccc(Cl)cc2Cl)nn1	95.5%
COc1cc2oc(-c3cccc(C(=O)Nc4ccc(Cl)cc4)c3)cc(=O)c2c(OCCNC(=O)[C@H](CCC(=O)OC(C)(C)C)NC(=O)OC(C)(C)C)c1OC	101%
CC1(C)CC[C@]2(C(=O)Nc3ccc(Br)cc3)CC[C@]3(C)C(=CCC4[C@@]5(C)C[C@@H](O)[C@H](O)[C@@](C)(CO)C5CC[C@]43C)C2C1 (stereo partly drawn)	-13.2% (active)
CSc1ccc(C(=O)Nc2ccc3nnn(/C(C#N)=C/c4ccccn4)c3c2)cc1	6.83% (active)
Cn1cc(-c2nnc(N)nc2-c2c[nH]c3ccc(Br)cc23)c2cc(Br)cnc21	29.8%
Cc1cc2c(cc1Cl)C(=O)/C(=C/c1ccc(F)cc1)O2	101%
COc1ccc(C2N(c3ccc(Br)cc3)N=C(C(C)=O)N2[C@H]2[C@H](OC(C)=O)O[C@H](COC(C)=O)[C@@H](OC(C)=O)[C@@H]2OC(C)=O)cc1 (stereo partly drawn)	23.7%
O=C(NO)c1ccc(-c2nc3ccc4[nH]ncc4c3c3c2CCCC3)cc1	-18.7% (active)
COc1cccc2nc(Nc3cccc(NC(=O)c4ccc(CN5CCN(C)CC5)c(C(F)(F)F)c4)c3)ccc12	-53.1% (active)
COc1c(F)ccc(C(=O)Nc2ccc3nc(NC(=O)C4CCCN(S(=O)(=O)c5ccc(C(F)(F)F)cc5)C4)sc3c2)c1F (stereo not drawn)	101%

Reference: PubChem BioAssay (NCI)
